Inhibition data for 10 compounds are collected here from ChEMBL document CHEMBL1157539, “Thousands of chemical starting points for antimalarial lead identification” (Nature, 2010).

Holding throughout (assay type): functional
For assay [1], the system named is Plasmodium falciparum. In words: GSK_TCMDC: Inhibition of Plasmodium falciparum 3D7 in whole red blood cells, using parasite LDH activity as an index of growth. Test compounds present at 2uM.
Assay [2] relates to Plasmodium falciparum. In words: GSK_TCMDC: Inhibition of Plasmodium falciparum Dd2 in whole red blood cells, using parasite LDH activity as an index of growth. Test compounds present at 2uM.
In assay [3] the test system is HepG2. Put plainly: GSK_TCMDC: Percent inhibition of human HepG2 cell line. Test compounds present at 10uM.

On to `COc1cc(Cc2cnc(N)nc2N)cc(OCc2cccc(C(=O)O)c2)c1OC.Cl`, for which the Inhibition in assay [1] is 92%; in assay [2], 0%; in assay [3] it was 8%.
For `O=[N+]([O-])c1ccc(C2=NN(S(=O)(=O)c3c(Cl)cc(Cl)cc3Cl)CCCC2)cc1`, in that order: 99%, 98% and 5%.
Regarding `CCN(CC)CCN(Cc1ccc(-c2ccc(C#N)cc2)cc1)C(=O)Cn1c(CCc2cccc(F)c2F)nc(=O)c2ccccc21.O=C(O)C(O)C(O)C(=O)O`, the Inhibition was 100% in assay [1], 46% in assay [2] and 31% in assay [3].
For `CC(C)(C)c1nn(-c2ccccc2)c2[nH]c(=O)c(CNC3CCCCC3)cc12`, in that order: 83%, 76% and 6%.
For `Cc1[nH]c(C)c(-c2ccc(-c3ccc(C#N)cc3)nc2)c(=O)c1Br`, the Inhibition came to 97% in assay [1], 87% in assay [2] and 5% in assay [3].
Taken in the same sequence, the figures for `CC(CCc1ccccc1)NCC(O)c1cccc(C(F)(F)F)c1.Cl` (stereo not given) were 99%, 98% and 18%.
Taken in the same sequence, the figures for `O=C(Nc1cccc(-c2csc(-c3nc4ccccc4[nH]3)c2)c1)c1cccnc1` were 98%, 45% and 18%.
For `CC(C)CCNC(=O)C1Cc2c([nH]c3cc(Br)ccc23)C2(CCN(CCc3ccccc3)CC2)N1` (stereo not given), in that order: 97%, 48% and 14%.
For `Cl.c1ccc(CN2CCN(CCNc3c4ccccc4nc4ccccc34)CC2)cc1`, the results for the Inhibition in assay [1], in assay [2] and in assay [3] were 100%, 97% and 44%, respectively.
For `O=C(/C=C/c1ccc(C(F)(F)F)cc1)NCCCCCN1CCCN(C(=O)Nc2ccc(Cl)c(C(F)(F)F)c2)CC1`, in that order: 99%, 31% and 64%.
